tim10-1 inh: growth inhibitors of tim10-1 mutant yeast, primary screen, luminescence, uHTS; hit rate 2.2% among 330,000; inhibition, % at 20 µM; S. cerevisiae tim10-1 ts strain growth, BacTiter-Glo, 24 h;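 active means inhibition of at least 40%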;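 further: mutant grown at 25 °C; 0% = DMSO wells with yeast and 100% = wells holding no yeast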
SKKanGAS inh: S. pyogenes SKKanGAS growth inhibitors in kanamycin, primary screen, streptokinase expression inhibitor project, SKKanGAS strain, BacTiter-Glo luminescence. hit rate 1.3% among 300,000. AID 1662, 2009. 6 h. inhibition, % at 7.5 µM;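 active means mean replicate score, as percent of positive control median, at least 50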;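 further: strain carries kanamycin resistance gene driven by streptokinase promoter and grows in 40 µg/ml kanamycin; loss of luminescence reflects streptokinase promoter inhibition or plain growth inhibition; 0% = median of DMSO wells and 100% = positive control at its reference dose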
tim23-1 inh: growth inhibitors of tim23-1 mutant yeast, primary screen, luminescence, uHTS. S. cerevisiae tim23-1 growth, BacTiter-Glo luminescence, 24 h. hit rate 1.3% among 330,000. AID 463212, 2010. inhibition, % at 20 µM;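 active means growth inhibition of the mutant yeast at or above 50%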;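 further: temperature-sensitive mutant grown at 25 °C; plate controls were DMSO-treated mutant yeast for no effect and medium wells lacking yeast for full effect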
TIM10 inh: growth inhibitors of isogenic TIM10 control yeast, primary screen, counter-screen for tim10-1 yeast inhibitor project, luminescence, uHTS; hit rate 1.4% among 330,000; S. cerevisiae TIM10 strain growth, BacTiter-Glo luminescence, 24 h; inhibition, % at 10 µM;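 active means inhibition of 40% or more at the single tested concentration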;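 further: wild-type TIM10 isogenic control strain grown at permissive 25 °C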
NALP3 yeast inh: NALP3 inflammasome inhibitors in reconstituted yeast, primary screen, luminescence, uHTS | Yeast reconstituted NLRP3/ASC/caspase-1, beta-gal luminescence, 24 h | inhibition, % at 10 µM | hit rate 0.39% among 330,000;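 active means inhibition of 50% or more; inactive means inhibition below 50%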;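 further: plate controls were induced DMSO wells for no effect and uninduced yeast grown without galactose for full effect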
PfHsp90 yeast 2: growth inhibition of PfHsp90-expressing yeast, primary screen, antimalarial PfHsp90 inhibitor project, S. cerevisiae, BacTiter-Glo luminescence, single point, set 2; BacTiter-Glo ATP, 48 h; yeast lacking PDR1 and PDR3 efflux regulators; hit rate 0.32% among 310,000; AID 504621, 2011; inhibition, % at 9.4 µM;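 active means every replicate shows inhibition above about 80%, whatever the replicate mean, limit read from the data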;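 further: 0% = DMSO neutral controls and 100% = 20 µM radicicol positive controls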
Numbers without * were called inactive; x = no result shown. Hits are enriched below; roughly 4.6% of the tested compounds scored in any of these assays.

SMILES	tim10-1 inh	SKKanGAS inh	tim23-1 inh	TIM10 inh	NALP3 yeast inh	PfHsp90 yeast 2
O=C(Nc1ccc(OC(F)(F)F)cc1)C1CCCN(S(=O)(=O)c2cnc[nH]2)C1 (centres undefined)	-2.0	99.1*	-11.6	-5.7	14.6	-4.7
O=C(Nc1nc(-c2ccc3c(c2)OCCO3)cs1)c1ccco1	6.4	56.5*	22.1	-9.9	33.4	x
Cc1cccc(COC(=O)CCCNC(=O)c2ccc(Cl)cc2)c1	-17.9	x	12.8	-26.5	35.1	93.4*
Fc1ccccc1Oc1nc(-c2ccncc2)nc2ccccc12	3.2	12.1	19.0	3.9	-4.0	-2.8
Cc1nc2ccccc2c(=O)n1NC(=O)c1c(O)c2c(n(CC(C)C)c1=O)CCCC2	37.1	33.3	48.2	31.6	2.9	0.3
COc1ccc(C(=O)CC(=O)C(=O)Nc2ccccc2Cl)cc1	x	56.1*	x	x	x	1.5
O=C(Oc1cccc2cccnc12)c1ccco1	-7.3	34.8	7.8	6.9	-9.8	11.6
O=C(CN1CCN(c2ncc(C(F)(F)F)cc2Cl)CC1)NCCNc1ncc(C(F)(F)F)cc1Cl	19.1	36.7	12.6	-100.5	5.5	99.9*
O=C(N/N=C/c1cc(Cl)ccc1O)c1cccnc1	-24.2	84.6*	43.8	17.7	23.9	-14.2
Cn1c(=O)[nH]c(=O)c2c1nc(N1CCOCC1)n2CC(=O)c1ccccc1	8.9	-4.8	-1.8	-13.7	1.5	x
COCCNc1c([N+](=O)[O-])c(=O)n(-c2ccccc2)c2ccccc12	12.9	-7.1	-0.2	5.0	30.4	4.5
COc1ccc(Br)cc1/C=N/NC(=O)c1cc(Br)ccc1O	-24.0	9.3	-12.3	-10.6	10.9	x
O=C1C(=C(O)c2ccccc2)C(=O)c2ccccc21	-9.0	1.9	18.6	5.4	21.8	11.9
Cc1ccc(C(=O)Nc2ccc(S(=O)(=O)N3CCc4ccccc4C3)cc2)o1	18.2	8.7	14.3	12.3	12.8	-29.9
COc1ccc(-c2cn[nH]c2-c2ccc(OCc3ccccc3)cc2O)cc1	-2.3	74.8*	43.9	32.5	13.1	-17.1
CCOC(=O)c1cc(-c2ccc3c(c2)OCCO3)nc2c1c(C)nn2CCC#N	22.3	80.6*	30.7	17.6	3.8	1.2
Cc1[nH]cnc1CSCc1ccc(Cl)cc1	7.2	2.3	-7.0	3.5	-1.3	-6.5
Cc1ccccc1C(=O)O/N=C(\N)c1ccncc1	15.1	-3.0	2.5	-12.6	-8.2	9.4
O=C(O)c1ccccc1N=Cc1c(O)n(-c2nccs2)c(=O)c2ccccc12	-8.4	-10.0	12.8	-5.7	6.7	-6.0
C/C(=N\Nc1nc(C)cc(-c2ccccc2)n1)c1ccccc1	-4.8	-5.4	-2.2	8.3	27.8	2.2
c1ccc2c(c1)nc(Nc1ccc(N3CCCCC3)cc1)c1nncn12	24.2	59.1*	23.0	19.9	-9.9	-26.4
Cc1cccc(-n2c(-c3ccco3)n[nH]c2=S)c1	16.4	23.2	17.7	3.2	1.1	8.8
COc1ccc(CCNC(N)=S)cc1OC	0.0	1.4	11.5	0.1	5.8	-24.9
O=C1NC[C@@H](Cc2cccc3ccccc23)N(CCCCC2CCCCC2)C1=O	13.7	81.8*	16.6	-1.5	-3.3	-53.9
CC(C)(C)c1cc(CSC(=S)NC2CCS(=O)(=O)C2)c(Br)c(C(C)(C)C)c1 (centres undefined)	10.9	95.9*	12.7	10.9	32.9	7.7
O=C(O)c1ccccc1C(=O)c1ccc(F)c(F)c1	x	x	x	x	x	20.7
CCc1ccc(NC2=CC(=O)C(=O)c3ccccc32)cc1	8.0	x	1.8	25.3	35.8	-98.1
O=C(C=Cc1ccccc1)Nc1ccccc1	x	x	x	x	x	11.9

Screening data (PubChem)
